HCMV inh = blocks human cytomegalovirus replication; HFF cells, HCMV-luciferase reporter, 72 h; hits give low values; 410,000 compounds, 4.5% hits; activity change, negative = inhibition, % at 57.5 µM; AID 1259415; in the data active = activity change below about -60%; inconclusive = no clear call, values can overlap the other calls; inactive = above about -39%; note: % is set by controls: 0 for no effect and ±100 for the full control effect
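Luciferase read-out from HCMV-luciferase-infected HFFs (MOI 1 PFU/cell) 72 h post infection at 37C; compounds added after 16 h cell attachment; activity normalized between buffer-only basal and Salinomycin (10uM) inhibitor controls.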
Lassa entry inh = inhibitors of Lassa virus binding or cell entry. Potency, µM (top dose mostly 37.9 µM), without a hit: at the highest dose activity change, negative = inhibition, usual class: inhibitors. 300,000 compounds, 1.2% hits. Lassa virus pseudotype entry inhibition, cell reporter. AID 540256; calls by dose curve; tested in HEK293 cells; note: potency is the fitted concentration of half-maximal effect; % is set by controls: 0 for no effect and ±100 for the full control effect; nearly all actives have a fitted effect of over 50% in size
Marburg entry inh = Marburg virus entry inhibition; Marburg virus pseudotyped entry inhibition, cell reporter; Potency, µM (top dose mostly 37.8 µM), without a hit: at the top dose activity change, negative = inhibition, most hits filed as inhibitors; 300,000 compounds, 1.8% hits; calls by dose curve; tested in HEK293 cells; note: potency is the fitted concentration of half-maximal effect; % is set by controls: 0 for no effect and ±100 for the full control effect
HCV inh = inhibitors of hepatitis C virus infection; Huh7.5.1 HCVcc-Cre infection, luciferase reporter, 44 h; 340,000 compounds, 3.4% hits; Potency, µM (titrated, usually from 41.8 µM), without a hit: top-dose activity change, negative = inhibition, actives largely listed as inhibitors; active = well fitted inhibition curve with a large enough effect; inconclusive = small, poorly fitted or top-dose-only effect, or another doubt; inactive = no such curve, though single readings can be large or run the other way; note: potency is the fitted concentration of half-maximal effect; % is set by controls: 0 for no effect and ±100 for the full control effect
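Luciferase read-out (15 sec integration) after a 15 min room-temperature substrate step quantifies HCVcc-Cre infection. Cells, 1,000 per well, had compound added 4 h post-plating, then virus at ~0.5 moi, and were cultured 44 h.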
SARS PLP yeast = SARS-CoV PLP inhibition in yeast. AID 485353. 330,000 compounds, 0.19% hits. Potency, µM (series often up to 32.9 µM), for the others: at the highest dose activity, positive = growth rescue, most hits filed as activators. S. cerevisiae expressing SARS-CoV PLpro, growth rescue; calls by dose curve; note: potency is the fitted concentration of half-maximal effect; 0% is about no effect; nearly all actives have a fitted effect of over 55% in size
FMDV inh = blocks foot and mouth disease virus; FMDV antiviral cell-based qHTS; Potency, µM (titrated, usually from 57.9 µM), without a hit: top-dose activity change, negative = inhibition, actives largely listed as inhibitors; 410,000 compounds, 1.2% hits; AID 1159524; calls by dose curve; tested in HEK293T cells; note: read-out not given here; potency is the fitted concentration of half-maximal effect; % is set by controls: 0 for no effect and ±100 for the full control effect; nearly all actives have a fitted effect of over 45% in size
* marks the source's active call; other numbers are inactive results; ? = inconclusive; . = no result shown; [ ] = remark or other dose. In the library only some 8% were active in any assay of this set; here they are far more common.

SMILES	HCMV inh	Lassa entry inh	Marburg entry inh	HCV inh	SARS PLP yeast	FMDV inh
Cc1cc(C)cc(-c2nc(-c3ccncc3)no2)c1	69	.	.	-18%	7%	19%
CC(Sc1cccc[n+]1[O-])C(=O)NC1CCCCC1C (centres undefined)	2	.	.	0%	2%	-5%
O=C(COC(=O)c1ccc(Cl)nc1)NNC(=O)c1ccc(Cl)cc1	-2	0%	22%[46.1 µM]	0%	0%	-5%
COc1cc(/C=C2\SC(N)=NC2=O)cc(Cl)c1O	-2	.	.	-7%	-4%	-4%
COc1ccc(CCN(Cc2cccs2)S(=O)(=O)c2ccc(S(=O)(=O)N3CCCCCC3)cc2)cc1OC	2	-3%	10%	?	25%	-28%
CCc1n[n+](CC(=O)c2ccccc2)c(N)s1	-7	7.9µM*	?	-11%	-8%	-52%
CS(=O)(=O)N(Cc1ccccc1)c1ccc(C(=O)N2CCc3ccccc3C2)cc1	38	?	-8%	-17%	-2%	?
CC1=C(c2ccc(Cl)cc2)S(=O)(=O)N=C1N1CCC(C(=O)NCCc2ccco2)CC1	-4	?	.	.	.	-13%
O=C(C1=C[C@H](c2ccc(C(F)(F)F)cc2)C[C@H](OCc2ccc(CO)cc2)O1)N1CCN(Cc2ccc3c(c2)OCO3)CC1	-18	.	.	10µM*	-2%	?
Cn1nc(C(F)(F)F)c(C#N)c1N1CCN(c2ccc(F)cc2)CC1	-73*	-9%	-17%	?	-32%	?
CCOC(=O)C1=C(C)NC(=S)NC1c1ccc(-c2cccc(Cl)c2C)o1 (centres undefined)	-9	?	?	6.3µM*	6%	?
Cc1ccc(S(=O)(=O)N2C[C@@H]3[C@H]4CC[C@H](C4)[C@@H]3[C@@H](C)[C@@H]2c2cn(Cc3ccccc3)c3ccc(F)cc23)cc1	-34	.	.	-6%	-7%	0%
CCOC(=O)C1=C(Cn2cnc3ccccc32)NC(=O)NC1c1cc(C)ccc1C (centres undefined)	19	?	?	?	-5%	?
Cn1c(N2CCN(c3ccccn3)CC2)nc2c1c(=O)n(Cc1ccccc1Cl)c(=O)n2C	74	18%	-2%	19%	.	-22%
O=C(/C=C/c1ccc(F)cc1)NC(Cc1c[nH]c2ccccc12)C(=O)O (centres undefined)	13	2%	22%[46.1 µM]	-9%	-5%	10%
Cc1ccc(-c2cc(Cc3ccccc3)c(=O)[nH]n2)cc1	117	2.5µM*	1%	-5%	0%	-9%
Cc1cccc2c1-c1sc(C(=O)N(C)c3cccc(Cl)c3)cc1CO2	15	.	0%[46.1 µM]	.	.	-14%
COc1ccccc1CNc1nc(NCc2ccccc2SC)c2sccc2n1	-77*	.	.	.	.	?
Cc1cc(Nc2ccc(Cl)cc2)nc(-c2ccccc2O)n1	-32	.	.	11µM*	-3%	20%
COc1ccc(C2c3ccc(O)cc3Oc3ncn(Cc4ccco4)c(=N)c32)cc1OC (centres undefined)	?	.	.	?	0%	-17%
COc1ccc(/C=C/c2c([N+](=O)[O-])c(=O)n(C)c(=O)n2C)c(OC)c1	0	.	-5%[46.1 µM]	11µM*	-3%	?
CCN(CC)CCNC(=O)c1ccc(NC(=O)c2ccc(S(=O)(=O)N3CCCCCC3)cc2)cc1	-32	6%	?	10µM*	17%	9%
Cc1c(C(=O)N2CCCC2)sc2ncnc(NCCN(C)C)c12	.	.	.	.	.	-12%
COc1cc2c(c(OC)c1)[C@H](C=Cc1ccccc1)[C@@H]([C@H](O)CO)OC2	.	.	17%[14.2 µM]	.	.	.
CCOc1ccccc1C(=O)Nc1ccccc1C(N)=O	-6	-1%	-24%	4%	-11%	0%
SMILES	HCMV inh	Lassa entry inh	Marburg entry inh	HCV inh	SARS PLP yeast	FMDV inh
O=C(OCCC12CC3CC(CC(C3)C1)C2)c1ccc(NCc2cc(O)ccc2O)cc1	-77*	1.3µM*	1.8µM*	2.2µM*	.	?
O=c1c2ccccc2nc(/C=C/c2ccc(Br)cc2)n1CCCO	-71*	.	.	?	-6%	0%
COc1ccc(Cc2c(-c3ccc(OC)c(OC)c3)nc3c(C)cc(Br)cn23)c(C)c1	-61*	.	.	.	.	?
O=C1C=C(NCCc2cc(Br)c(O)c(Br)c2)C(=O)c2ncccc21	-100*	2.8µM*	?	?	.	10µM*
COc1cc(OC)c(NC(=O)COCc2cc(-c3cccs3)on2)cc1Cl	3	18%[46.1 µM]	.	.	.	-3%
CC(=O)N1CCC2(CC1)CN(c1cccc(-c3ccccc3)c1)C2	.	.	.	.	.	4%
Cn1cc(CN2CCCC(C(=O)c3ccc(-c4ccccc4)cc3)C2)cn1 (centres undefined)	-18	.	.	14µM*	0%	8%
COCCNC(=O)c1cnn(-c2ccc(C)cc2C)c1C1CCN(C(=O)OC(C)(C)C)CC1	11	?	.	.	.	-9%
Cc1nn(CC(=O)Nc2cccc(C(F)(F)F)c2)c(=O)c2cccn12	26	-16%[46.1 µM]	0%[46.1 µM]	-3%	-2%	-4%
O=C(CN1C(=O)c2ccccc2S1(=O)=O)c1ccc2c(c1)OCCCO2	-96*	?	?	18%	1%	3.2µM*
CC1=C(C(=O)OC2CCCCC2)C(c2cccc([N+](=O)[O-])c2)NC(=O)N1 (centres undefined)	-2	.	.	11µM*	0%	-12%
CC(=O)N(C1=NCCCS1)c1ccc(Cl)cc1	17	?	?	22%	2%	-16%
COc1ccccc1NC(=O)N1CCc2[nH]c3ccc(Cl)cc3c2C1	-18	?	-22%	11µM*	1%	?
NS(=O)(=O)c1ccc(CCN2C(=O)/C(=C\c3ccc(Cl)cc3)SC2=S)cc1	-101*	?	?	?	0%	-13%
COc1cc(=O)n2c(c1C(=O)N(C)Cc1nonc1C)CCN(CC1CC=CCC1)CC2 (centres undefined)	.	.	.	.	.	5%
COc1ccc(/C=C2\SC(N)=NC2=O)cc1Br	-15	-24%	15%	-21%	-2%	0%
CCOc1cccc(C(=O)N(Cc2ccc(F)cc2)Cc2ccco2)c1	16	?	-20%[46.1 µM]	.	.	-13%
CN(C)S(=O)(=O)c1ccc(NC(=O)COC(=O)C2CC3CCCC(C2)C3=O)cc1 (centres undefined)	-6	.	.	9%	-1%	-4%
O=C1/C(=C\c2ccccc2)SC(=S)N1CCC(=O)N1CCCCC1CCO (centres undefined)	-86*	.	.	22%	-4%	0%
CC(=O)c1ccccc1NC(=O)COC(=O)C1=NN(c2ccccc2)C(=O)CC1	-29	2%	6%[46.1 µM]	11%	-3%	-20%
CN(c1ccccc1)S(=O)(=O)c1ccc(Cl)c(C(=O)Nc2ccncc2)c1	-26	.	.	?	2%	?
C=CCN(c1ccccc1OC)S(=O)(=O)c1ccc(Cl)c(C(=O)Nc2ccc(N3CCOCC3)cc2)c1	-17	?	?	?	0%	-6%
CSc1ccccc1OCc1cc(C(=O)N2CCc3[nH]cnc3C2c2ccccn2)no1 (centres undefined)	-60*	2%	?	-17%	5%	-20%
O=C(N/N=C\c1ccc([N+](=O)[O-])o1)C1COc2ccccc2O1 (centres undefined)	-84*	?	?	?	-4%	-6%
